Potency data for nine compounds are collected here from PubChem BioAssay (Tox21).

“And” between values parts separate entries of the source, which are not always exact repeats. Identical values can stand only once. Inconclusive results are not listed. The source made the active and inactive calls. Unless noted, calls follow the shape of the dose curve; as a rule, active = well fitted curve in the direction sought with a large enough effect in the repeat runs; inconclusive = weak or mixed curves; inactive = no such curve, though single readings can be large; an effect the other way counts as inactive or inconclusive.

A short description of assay [1]: qHTS assay to identify small molecule agonists of the RXR signaling pathway - cell viability counter screen (AID 1159529).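 Also: HEK 293T cells carrying an RXR-alpha UAS beta-lactamase reporter; series mostly up to about 77 µM; nearly all actives have a fitted effect of over 50% in size.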 A digest of the protocol:
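HEK 293T RXRa-bla cells, 2% CS-FBS; 5 h settle; cpd 16 h 37 C, 5% CO2; CellTiter-Glo 30 min RT, luminescence. Tetraoctyl ammonium bromide as positive control.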
For orientation: In qHTS, concentration-response curves come from the screen itself.

The nature of assay [2]: qHTS assay to identify small molecule antagonists of the retinoid acid receptor (RAR) signaling pathway - cell viability counter screen (AID 1159551). Also: nearly all actives have a fitted effect of over 35% in size. A digest of the protocol:
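Luminescent ATP quantitation (CellTiter-Glo) gave cell viability in C3RL4 cells exposed to test chemicals for 6 h at 37 C alongside 1 uM final retinol.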

Assay [3] can be described thus: qHTS assay to identify small molecule antagonists of the retinoic acid receptor (RAR) signaling pathway (AID 1159552; also: nearly all actives have a fitted effect of over 50% in size). An outline of the steps:
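Cells of the C3RL4 line were seeded, incubated overnight, then dosed with compounds in DMSO followed immediately by retinol (1 uM final). Six hours later luciferase detection reagent went in; signal was measured after 30 min at RT.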

Assay [4] is described as follows: qHTS assay to identify small molecule agonists of the retinoic acid receptor (RAR) signaling pathway (AID 1159553). Also: potency is read from the fitted curve at half-maximal effect. An outline of the steps:
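Luminescence from a RARE-driven luciferase reporter in C3RL4 cells served as the read-out, measured after 30 min with detection reagent at room temperature. Compounds in DMSO were applied for 6 hr at 37 C following overnight seeding.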

Assay [5] is described as follows: qHTS assay to identify small molecule antagonists of the estrogen related receptor (ERR) signaling pathway from Tox21 library - cell viability counter screen (AID 1224834). Also: nearly all actives have a fitted effect of over 30% in size. An outline of the steps:
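Fluorescence from CellTiter-Fluor gives the viability read-out, taken 30 min after reagent addition. Before that, ERR cells seeded 6 h earlier were incubated with compounds for 17.5 h at 37 C.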

Assay [6] concerns the target Luciferin 4-monooxygenase (Photinus pyralis) (UniProt P08659). Briefly: qHTS assay to identify small molecule inhibitors of firefly luciferase (AID 1224835). Also: nearly all actives have a fitted effect of over 25% in size. Also: potency is read from the fitted curve at half-maximal effect. An outline of the steps:
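Biochemical qHTS: compounds run as interplate titrations against purified firefly enzyme, with D-luciferin and ATP each at its KM concentration. Light output recorded by CCD imaging.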

Assay [7] is described as follows: qHTS assay to identify small molecule agonists of the constitutive androstane receptor (CAR) signaling pathway - cell viability counter screen (AID 1224836). Also: series mostly up to about 92 µM; nearly all actives have a fitted effect of over 45% in size. A digest of the protocol:
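HepG2-CYP2B6-hCAR, 2500 cells/well, 4 h pre-incubation; cpd 15 conc + PK11195 0.75 uM final; 23 h, 37 C/5% CO2; CellTiter-Fluor, fluorescence.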

The nature of assay [8]: qHTS assay to identify small molecule antagonists of the constitutive androstane receptor (CAR) signaling pathway - cell viability counter screen (AID 1224837). Also: series mostly up to about 92 µM; nearly all actives have a fitted effect of over 45% in size. A digest of the protocol: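 HepG2-CYP2B6-hCAR cells, 2500/well, 4 hr pre-incubation; compound titration, 15 conc.; CITCO 50 nM final; 23 hr, 37 C/5% CO2; CellTiter-Fluor, fluorescence intensity.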
The target in assay [9] is Nuclear receptor subfamily 1 group I member 3 (Homo sapiens) (UniProt Q14994). Briefly: qHTS assay to identify small molecule antagonists of the constitutive androstane receptor (CAR) signaling pathway (AID 1224838).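 Also: HepG2 cells stably expressing hCAR with CYP2B6 luciferase reporter stimulated by CITCO; nearly all actives have a fitted effect of over 40% in size.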 A digest of the protocol:
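HepG2-CYP2B6-hCAR cells; 4 h pre-incubation; cpd (15 conc) + CITCO 50 nM final; 24 h, 37 C/5% CO2; ONE-Glo, luminescence.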

The target is the same in assay [10]. Briefly: qHTS assay to identify small molecule agonists of the constitutive androstane receptor (CAR) signaling pathway (AID 1224839). Also: nearly all actives have a fitted effect of over 15% in size. Also: potency is read from the fitted curve at half-maximal effect. An outline of the steps:
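HepG2-CYP2B6-hCAR cells, 2500/well, 4 h pre-incubation; compounds 15 conc.; PK11195 0.75 uM final; 24 h, 37 C/5% CO2; ONE-Glo luciferase read.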

Assay [11] can be described thus: qHTS assay to identify small molecule antagonists of the estrogen related receptor signaling pathway with the pleiotropic PPARgamma coactivator (PGC) from Tox21 10K library - cell viability counter screen (AID 1224840; active = well fitted cell-killing curve with a large enough effect in the repeat runs, not every such curve was filed as active; also: nearly all actives have a fitted effect of over 40% in size). A digest of the protocol: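 PGC/ERR cells, 2,000/well; 6 h pre-incubation 37 C/5% CO2; cpd in DMSO via pin tool; 17.5 h 37 C; CellTiter-Fluor, 30 min; fluorescence.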

Assay [12] addresses Thyrotropin receptor (Homo sapiens) (UniProt P16473). Briefly: qHTS assay to identify small molecule agonists of the thyroid stimulating hormone receptor (TSHR) signaling pathway (AID 1224843; calls by dose curve; also: nearly all actives have a fitted effect of over 45% in size). A digest of the protocol: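 TSHR-HEK293 cells in agonist mode, 30 min room-temperature step, then cAMP measured by competitive HTRF (cAMP-d2 with anti-cAMP cryptate) after 1 h at room temperature. Tested at 15 concentrations in triplicate.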

Assay [13] in a line: qHTS assay to identify small molecule antagonists of the estrogen related receptor signaling pathway with the pleiotropic PPARgamma coactivator (PGC) from Tox21 10K library (AID 1224841; call rule not given here; also: series mostly up to about 92 µM; actives are mostly falling curves and most rising ones were filed inactive; nearly all actives have a fitted effect of over 50% in size). An outline of the steps:
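PGC/ERR cell line, 2,000 cells/well; 6 h pre-incubation 37 C/5% CO2; compounds (DMSO) pinned in; 18 h, 37 C; One-Glo, 30 min RT; luminescence.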

Assay [14] in a line: qHTS assay to identify small molecule agonists of the estrogen related receptor signaling pathway with the pleiotropic PPARgamma coactivator (PGC) from Tox21 10K library (AID 1224842). Also: nearly all actives have a fitted effect of over 15% in size. A digest of the protocol:
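PGC/ERR reporter cell line, 2,000 cells per well, incubated 6 h at 37 C before 23 nL compound in DMSO was added. After 18 h at 37 C, One-Glo luminescence read following 30 min at room temperature.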

The nature of assay [15]: qHTS assay to identify small molecule antagonists of the estrogen related receptor (ERR) signaling pathway - cell viability counter screen (AID 1224818).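 Also: series mostly up to about 46 µM; viability measured after 17.5 h of compound exposure.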 A digest of the protocol:
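Multiplexed counter screen to separate cytotoxic compounds from true ERR modulators. ERR cells received DMSO-dissolved compounds after a 6 h pre-incubation, were exposed 17.5 h at 37 C, then assayed with CellTiter-Fluor fluorescence.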

Thyrotropin receptor (Homo sapiens), sequence (P16473 whole entry, looked up): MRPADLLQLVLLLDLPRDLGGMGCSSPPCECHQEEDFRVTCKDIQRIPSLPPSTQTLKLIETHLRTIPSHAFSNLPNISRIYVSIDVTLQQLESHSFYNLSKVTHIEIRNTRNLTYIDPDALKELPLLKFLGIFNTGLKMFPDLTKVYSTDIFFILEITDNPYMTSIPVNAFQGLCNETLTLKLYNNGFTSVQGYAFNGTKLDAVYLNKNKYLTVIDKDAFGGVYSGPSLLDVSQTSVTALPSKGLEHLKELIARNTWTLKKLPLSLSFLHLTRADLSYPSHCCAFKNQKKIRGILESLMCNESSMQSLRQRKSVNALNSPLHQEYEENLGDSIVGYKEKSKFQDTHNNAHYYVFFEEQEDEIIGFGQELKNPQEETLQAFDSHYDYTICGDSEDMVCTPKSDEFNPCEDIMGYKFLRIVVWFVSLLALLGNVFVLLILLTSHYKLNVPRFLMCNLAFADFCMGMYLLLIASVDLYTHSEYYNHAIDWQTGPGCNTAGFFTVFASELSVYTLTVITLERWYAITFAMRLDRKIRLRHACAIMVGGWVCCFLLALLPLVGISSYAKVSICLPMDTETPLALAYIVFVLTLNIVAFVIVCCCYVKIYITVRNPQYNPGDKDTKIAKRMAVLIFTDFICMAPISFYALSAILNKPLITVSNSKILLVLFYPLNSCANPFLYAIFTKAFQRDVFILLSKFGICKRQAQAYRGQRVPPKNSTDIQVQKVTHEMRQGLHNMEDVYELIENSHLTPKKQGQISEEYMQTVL
Luciferin 4-monooxygenase (Photinus pyralis), sequence (P08659 whole entry, looked up): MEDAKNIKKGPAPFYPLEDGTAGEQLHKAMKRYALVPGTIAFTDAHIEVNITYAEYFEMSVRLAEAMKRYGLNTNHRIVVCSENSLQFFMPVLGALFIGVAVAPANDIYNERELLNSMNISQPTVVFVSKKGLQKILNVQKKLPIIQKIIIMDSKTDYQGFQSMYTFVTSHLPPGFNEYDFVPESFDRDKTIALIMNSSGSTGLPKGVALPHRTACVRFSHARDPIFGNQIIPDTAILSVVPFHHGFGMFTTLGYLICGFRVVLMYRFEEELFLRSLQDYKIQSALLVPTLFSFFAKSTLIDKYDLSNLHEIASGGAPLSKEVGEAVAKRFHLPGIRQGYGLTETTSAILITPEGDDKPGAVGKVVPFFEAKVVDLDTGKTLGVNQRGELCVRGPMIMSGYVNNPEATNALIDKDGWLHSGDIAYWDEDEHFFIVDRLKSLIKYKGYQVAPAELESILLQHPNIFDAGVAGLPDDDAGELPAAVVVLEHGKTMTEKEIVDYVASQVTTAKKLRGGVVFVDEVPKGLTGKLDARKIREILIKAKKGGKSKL
Nuclear receptor subfamily 1 group I member 3 (Homo sapiens), sequence (Q14994 whole entry, looked up): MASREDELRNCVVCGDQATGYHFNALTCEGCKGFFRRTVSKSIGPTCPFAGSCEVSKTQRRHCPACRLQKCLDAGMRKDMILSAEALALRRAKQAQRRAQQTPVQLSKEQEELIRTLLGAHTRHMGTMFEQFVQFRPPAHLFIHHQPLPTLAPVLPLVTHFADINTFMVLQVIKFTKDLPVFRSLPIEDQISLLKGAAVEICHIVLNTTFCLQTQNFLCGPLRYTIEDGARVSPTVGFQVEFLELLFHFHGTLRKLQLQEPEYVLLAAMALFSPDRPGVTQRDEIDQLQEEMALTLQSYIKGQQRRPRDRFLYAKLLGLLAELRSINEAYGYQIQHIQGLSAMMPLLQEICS

On to `c1cc(-c2ccncc2)ccn1`, for which the Potency result in assay [1], in assay [2], in assay [3], in assay [4], in assay [5] and in assay [6] was “inactive” each time. In addition, the Potency result in assay [7], in [8], in assay [9], in [10], in assay [11] and in [12] was “inactive” throughout.

Turning to `O=C(O)c1ccccc1Nc1cccc(C(F)(F)F)c1`, the Potency entry in [1], in assay [2], in assay [3], in assay [4], in assay [6] and in [7] was “inactive” each time. Also, the Potency result in [8], in assay [9], in [10], in assay [11] and in [12] was “inactive” each time.

`CC(CCC(=O)O)(c1ccc(O)cc1)c1ccc(O)cc1`: the Potency result in assay [1], in [2], in [3], in [4], in assay [5] and in assay [6] was “inactive” in each case. In addition, the Potency entry in [7], in assay [8], in assay [9], in [10], in assay [11] and in assay [13] was “inactive” each time. For the same compound, the Potency result in [14] and in [12] was “inactive” throughout.

For the compound `CCOC(=O)C(C#N)=C(c1ccccc1)c1ccccc1`, the Potency entry in [1], in [2], in assay [3], in assay [4], in [5] and in assay [6] was “inactive” in each case. Besides, the Potency result in assay [7], in assay [8], in [9], in assay [11], in assay [13] and in assay [14] was “inactive” in each case. The Potency entry in [12] is “inactive”. Besides, in assay [10], the Potency was 3.86 µM (active) and 3.76 µM (active).

As for `O=c1oc(=O)c2cc3c(=O)oc(=O)c3cc12`, the Potency entry in assay [1], in assay [2], in assay [3], in assay [4], in assay [5] and in [6] was “inactive” each time. Besides, the Potency result in [7], in assay [8], in [9], in assay [10], in [11] and in assay [13] was “inactive” in each case. Also, the Potency result in assay [14] was “inactive”.

In the case of `CC(=O)c1ccccn1`, the Potency result in assay [1], in assay [2], in assay [3], in [4], in assay [5] and in [6] was “inactive” in each case. Moreover, the Potency entry in assay [7], in assay [8], in assay [9], in assay [10], in [11] and in assay [12] was “inactive” each time.

Regarding `C=C(C)C(=O)OCCOC(=O)C(=C)C`, the Potency result in assay [1], in assay [2], in assay [3], in assay [4], in assay [6] and in assay [7] was “inactive” each time. Besides, the Potency result in [8], in assay [9], in [10], in [11], in assay [13] and in assay [14] was “inactive” in each case. In addition, the Potency entry in assay [12] was “inactive”.

With `CC(C)OC=O`, the Potency result in assay [1], in assay [2], in assay [3], in [4], in assay [5] and in assay [6] was “inactive” in each case. In addition, the Potency result in assay [7], in assay [8], in [9], in [10], in [11] and in assay [13] was “inactive” throughout. Also, the Potency result in [14] and in assay [12] was “inactive” in each case.

Regarding `Nc1ccccc1N`, the Potency result in [1], in assay [2], in assay [3], in assay [15], in assay [9] and in assay [11] was “inactive” throughout. In addition, the Potency in assay [4] is 1.25 µM (active) and 1.72 µM (active); in assay [6], 8.15 µM (active) and 1.78 µM (active); in [10], 24.3 µM (active).
